Shown are actives, neighbours in structure and some others; about 2.8% of the full set was active somewhere.
WRN helicase inh – qHTS for Inhibitors of WRN Helicase | Potency, µM (highest dose often 114 µM), usual class: inhibitors | AID 651768, 2012 | 360,000 tested, 0.46% active | Bifunctional 3'-5' exonuclease/ATP-dependent helicase WRN (Homo sapiens), Q14191 | WRN helicase unwinding, fluorescent forked duplex, kinetic; note: nearly all actives have a fitted effect of over 55% in size
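Primary qHTS, 1536-well format. 20 nM WRN + compound, 15 min RT; start with 100 nM forked fluorophore/quencher duplex, 2 mM ATP (final); kinetic read ex 525/em 598 nm.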
POLB inh – qHTS Assay for Inhibitors of DNA Polymerase Beta; P06746; Potency, µM (series often up to 114 µM), hits mostly inhibitors; Pol beta primer extension/strand displacement, fluorescence kinetic; 340,000 tested, 1.3% active
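Preincubation: enzyme (10 nM) with compound, 15 min, RT. Reaction: substrate added to 50 nM final. Reads: 0 and 10 min. Analysis: normalized, Hill fit.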
PI5P4Ka inh – qHTS for Inhibitors of phosphatidylinositol 5-phosphate 4-kinase (PI5P4K); 330,000 tested, 1.2% active; max response, %; Phosphatidylinositol 5-phosphate 4-kinase type-2 alpha (Homo sapiens), P48426; AID 652105, 2013; PI5P4Kalpha enzyme, ADP-Glo luminescence, 60 min; stronger effect = lower value; active = max response of -50% or lower; inconclusive = between -30% and -50%; inactive = -30% or higher; note: value at the top dose of about 77 µM
Target sequence (P48426 whole entry, looked up): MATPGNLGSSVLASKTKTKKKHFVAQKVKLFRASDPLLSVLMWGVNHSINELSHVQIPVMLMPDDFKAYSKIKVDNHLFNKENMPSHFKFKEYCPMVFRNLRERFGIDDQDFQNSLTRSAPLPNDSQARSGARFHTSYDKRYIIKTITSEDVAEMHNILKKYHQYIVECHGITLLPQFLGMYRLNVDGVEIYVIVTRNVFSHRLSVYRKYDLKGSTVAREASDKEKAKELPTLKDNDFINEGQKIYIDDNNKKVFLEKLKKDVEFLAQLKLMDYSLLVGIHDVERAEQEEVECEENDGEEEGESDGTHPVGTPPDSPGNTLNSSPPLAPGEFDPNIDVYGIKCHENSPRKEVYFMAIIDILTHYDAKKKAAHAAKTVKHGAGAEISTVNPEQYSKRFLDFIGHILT
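ADP-Glo luminescence end-point after a 60 min room-temperature kinase reaction. PI5P4Kalpha and substrate in HEPES pH 7.4 buffer with EGTA, 0.1% CHAPS and 5% DMSO; ATP at 5 microM final.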
POLH inh – qHTS for Inhibitors of Polymerase Eta | 390,000 tested, 1.2% active | recombinant Pol eta, fluorescent DNA replication assay | DNA polymerase eta (Homo sapiens), Q9Y253 | AID 588591, 2011 | Potency, µM (doses to about 114 µM), usual class: inhibitors
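Fluorescent replication assay: 50 nM final substrate added after a 15 min room-temperature compound preincubation with 10 nM enzyme. Signal taken at 0 min and again at 10 min.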
Pol iota inh – qHTS for Inhibitors of Polymerase Iota | DNA polymerase iota (Homo sapiens), Q9UNA4 | AID 588590, 2011 | 390,000 tested, 1% active | Pol iota fluorescent replication assay, 10 min | Potency, µM (highest dose often 115 µM), most hits filed as inhibitors
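Pol iota at 10 nM preincubated 15 min with compounds at room temperature; reaction started with fluorescent substrate, 50 nM final. Fluorescence read kinetically at 0 and 10 min; buffer-only wells as negative control.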
POLK inh – qHTS for Inhibitors of Polymerase Kappa; Potency, µM (doses to about 107 µM), hits mostly inhibitors; 400,000 tested, 0.53% active; purified Pol kappa, fluorescent DNA synthesis assay, 10 min
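First, compounds were pin-transferred onto 10 nM Pol kappa. After 15 min at room temperature, substrate was added to 50 nM final. Fluorescence was then measured kinetically at 0 and 10 min.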
ADP-Glo interf – qHTS for Inhibitors of PI5P4K: ADP-Glo counter assay; shares compounds with PI5P4Ka inh; ADP-Glo detection counter-screen, luciferase luminescence, no enzyme; Potency, µM (series often up to 76.9 µM), usual class: inhibitors; 1,100 tested, under 10 active; AID 743285, 2014
Each line names hits and unclear results; the compound was inactive in the other large screens (follow-up assays come after a bar, where shown). Unless noted, calls come from the whole dose curve; as a rule, active = well fitted curve in the direction sought with a large enough effect; inconclusive = small, poorly fitted or top-dose-only effect, or another doubt; inactive = no such curve, though single readings can be large; an effect the other way counts as inactive or inconclusive.

CC(C)N(CCC(=O)c1ccc2ccccc2c1)Cc1ccccc1	WRN helicase inh inconclusive, POLB inh inconclusive, PI5P4Ka inh -89, Pol iota inh inconclusive | ADP-Glo interf inactive
CC(CSC(=O)c1ccccc1)C(=O)N1c2ccccc2CC1C(=O)O (stereo unspecified)	none (no result: POLB inh, POLH inh, Pol iota inh, POLK inh)
COc1ccc(N(C(=O)CSCC(=O)Nc2cc(C)on2)C(C(=O)NC2CCCCC2)c2ccc(O)c(O)c2)cc1 (stereo unspecified)	none
O=S(=O)(c1cc(Cl)ccc1Cl)N1CCN(c2ccccn2)CC1	none
Cc1nc2sc(C(=O)Nc3ccccc3)c(N)c2c(C)c1[N+](=O)[O-]	none
Cc1ccc(-c2onc3ccc(C(=O)O)cc23)cc1	POLB inh inconclusive, PI5P4Ka inh -52, Pol iota inh inconclusive | ADP-Glo interf inactive
COc1ccc(C(=O)COC(=O)c2ccc3c(c2)OCCO3)c(OC)c1	POLH inh inconclusive, Pol iota inh inconclusive (no result: POLB inh)
CCCc1nc2c3ccccc3ccn2c1Cc1ccccc1	none (no result: POLB inh, POLH inh, Pol iota inh, POLK inh)
CCNC(=O)c1ccccc1SCC(=O)Nc1ccc(F)cc1	PI5P4Ka inh -67.6 | ADP-Glo interf inactive
CCc1cccc(NC(=O)C(Cc2ccccc2)n2cccc2)c1 (stereo unspecified)	none (no result: WRN helicase inh, PI5P4Ka inh)
O=C(NCc1ccccc1)C(c1ccc(-c2ccccc2)cc1)n1c(=O)c(-c2ccco2)nc2ccccc21 (stereo unspecified)	PI5P4Ka inh -73 (no result: POLB inh, POLH inh, Pol iota inh, POLK inh) | ADP-Glo interf inactive
Cn1c(=O)c2[nH]c(Br)nc2n(C)c1=O	none (no result: WRN helicase inh, POLB inh, PI5P4Ka inh, POLH inh, Pol iota inh)
O=S(=O)(c1ccccc1)N1CCN(S(=O)(=O)c2ccccc2)CC1	none (no result: WRN helicase inh, POLB inh, PI5P4Ka inh, POLH inh)
Cc1cc(C)c(NC(=O)OCCN2CCOCC2)c(C)c1	PI5P4Ka inh -63, Pol iota inh inconclusive | ADP-Glo interf inactive
Cc1noc(C)c1C(=O)Nc1ccc(-n2ccc(C(F)(F)F)n2)cc1	PI5P4Ka inh inconclusive, POLK inh inconclusive | ADP-Glo interf inactive
COC(=O)Cc1c(C)nc2nc(-c3ccc(C)cc3)[nH]n2c1=O	PI5P4Ka inh -72 | ADP-Glo interf inactive
COc1cc(OC)c(C2CC(=O)N3CN(c4ccc(C)cc4)CSC3=C2C#N)cc1OC (stereo unspecified)	WRN helicase inh inconclusive, PI5P4Ka inh -77 | ADP-Glo interf inactive
CCc1ccc(NC(=O)C2CC=CCC2C(=O)O)cc1 (stereo unspecified)	none
Cc1[nH]c2c(C)cccc2c(=O)c1CN1CCCCCC1	none
CCC(=O)Oc1ccc(C(=O)Nc2c[nH]c(=O)[nH]c2=O)cc1	PI5P4Ka inh -53 | ADP-Glo interf inactive
CCC(OC(=O)c1cccs1)C(=O)NCc1ccc(C)cc1 (stereo unspecified)	none
COc1ccc(OC)c(NC(=O)CSc2ccc(-c3ccco3)nn2)c1	POLB inh 25µM, PI5P4Ka inh -51, POLH inh inconclusive, Pol iota inh 25µM, POLK inh inconclusive | ADP-Glo interf inactive
Cc1cccc(NC(c2ccc(O)cc2)c2ccc3ccc(C)nc3c2O)n1 (stereo unspecified)	PI5P4Ka inh -52 | ADP-Glo interf inactive
CN(C)S(=O)(=O)c1ccc(C(=O)Nc2cc3c(cc2C(=O)O)OCCCO3)cc1	PI5P4Ka inh -50 | ADP-Glo interf inactive
Cc1ccc(NC(=O)NNC(=O)c2cc3ccccc3cc2O)cc1	POLB inh inconclusive
CCS(=O)(=O)N1CC(=O)N(c2cc(C)ccc2C)C(C)(C(=O)NC2CCCCC2)C1 (stereo unspecified)	POLB inh inconclusive (no result: WRN helicase inh, PI5P4Ka inh)
CC1CCN(C(=O)c2ccc(COc3ccccc3Cl)o2)CC1	PI5P4Ka inh -55 | ADP-Glo interf inactive
CC1CCN(S(=O)(=O)c2ccc3c(c2)N(CC(=O)NCCc2ccc(Cl)cc2)C(=O)CO3)CC1	none (no result: WRN helicase inh, PI5P4Ka inh)
O=C(c1ccco1)N1N=C(c2ccco2)CC1c1ccc(Cl)cc1Cl (stereo unspecified)	PI5P4Ka inh inconclusive (no result: POLB inh)

From PubChem
